Data on 16 compounds can be found in PubChem BioAssay.

For some of these results: Entries with a potency or affinity are not part of this list. Calls of active or inactive are those of the source.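 How the source made its calls, unless noted: active means primary screen activator hit with a dose response curve and TRPC4 channel activation at any tested dose; inactive means no activation, no dose response, or not a primary hit.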

Experiment [1] relates to TRPC4 beta (transient receptor potential cation channel C4), mouse. Briefly: activators of mouse TRPC4 channel, confirmation, cell-based, Fluo4 calcium, HEK293 TRPC4beta/mu-opioid, duplicates, 10 µM (AID 2426;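 active means fluorescence ratio normalized to control raised more than 50% in primary screen plus both repeat runs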). The settings on record: Fluo4 calcium fluorescence, at 10 µM; stronger effect = higher value.
Experiment [2] concerns transient receptor potential cation channel C4 beta (TRPC4), mouse. Briefly: activators of mouse TRPC4 channel, confirmation, cell-based, second round, Fluo4, HEK293 TRPC4beta/mu-opioid, 1 µM (AID 2461;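 active means primary screen active and over 50% activation in each of two duplicate runs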). The settings on record: Fluo4 calcium fluorescence, at 1 µM; stronger effect = higher value.
Experiment [3] relates to TRPC4 (transient receptor potential cation channel C4 beta), mouse. The experiment can be described thus: positive allosteric modulators of mouse TRPC4, confirmation, cell-based, second round, Fluo-4, HEK293 TRPC4beta/mu-opioid, 1 µM (AID 2554;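 active means primary screen hit whose fluorescence ratio, in both repeats, exceeds the weak agonist control mean by 3 SD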). The settings on record: DAMGO EC20, Fluo-4 calcium flux, at 1 µM; stronger effect = higher value.
Experiment [4] has as its system TRPC4 beta (transient receptor potential cation channel C4), mouse. The experiment can be described thus: positive allosteric modulators of mouse TRPC4, confirmation, cell-based, Fluo-4, HEK293 TRPC4beta/mu-opioid (AID 2555;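 active means primary screen hit whose calcium fluorescence ratio, in both repeats, exceeds the weak agonist control mean by 3 SD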). The settings on record: DAMGO EC20, Fluo-4 calcium flux, at 10 µM; stronger effect = higher value.
The target in experiment [5] is Short transient receptor potential channel 4 (Mus musculus) (UniProt Q9QUQ5). Briefly: inhibitors of mouse TRPC4 channel, confirmation, cell-based, Fluo4, HEK293 TRPC4beta/mu-opioid (AID 2636;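 active means calcium signal cut by more than 3 SD below the full-agonist control yet still positive, in both repeats and the earlier primary screen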). The settings on record: DAMGO, Fluo4 calcium flux, at 10 µM; stronger effect = higher value.
Experiment [6] shares this target. Briefly: inhibitors of mouse TRPC4 channel, confirmation, cell-based, second round, Fluo4, HEK293 TRPC4beta/mu-opioid, 1 µM (AID 2637;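 active means calcium signal ratio cut to more than 3 SD under the fully stimulated control mean yet still positive, in both repeats and the primary screen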;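 on inhibition: percent of integrated ratio relative to wells lacking test compound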). The conditions noted are these: Fluo4 calcium flux, DAMGO, at 1 µM; stronger effect = higher value.
For experiment [7] the target is unchanged. Briefly: mouse TRPC4 channel activators, dose response, cell-based, HEK293 TRPC4/mu-opioid, Fluo-4 calcium (AID 434937).
For experiment [8] the target is unchanged. Briefly: TRPC4 positive allosteric modulators, dose response, cell-based, HEK293 TRPC4/mu-opioid, Fluo-4 calcium, EC20 DAMGO (AID 434941;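 active means earlier screen potentiator hit that boosts the TRPC4 ion channel at some dose, with a dose response; inactive means no potentiation, no dose response, or not a prior hit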;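 further: calcium entry triggered by an EC20 dose of DAMGO at the co-expressed mu-opioid receptor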).
Experiment [9] deals with Short transient receptor potential channel 6 (Mus musculus) (UniProt Q61143). The experiment can be described thus: inhibition of mouse TRPC6 channel, confirmation, selectivity assay for TRPC4 inhibitor project, cell-based, HEK293, membrane potential dye, duplicate (AID 434948;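 active means active in primary screen and both duplicates, each dropping signal beyond three positive-control SD with fluorescence still positive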). The settings on record: HEK293 TRPC6, membrane potential dye fluorescence, at 10 µM, stimulated with maximal-effect acetylcholine; stronger effect = higher value.

Experiment [10] shares this target. Briefly: activation of mouse TRPC6 channel, confirmation, selectivity assay for TRPC4 activator project, cell-based, HEK293, membrane potential dye, duplicate (AID 434950;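 active means membrane potential signal rise above negative control mean plus 3 SD in both duplicates, also active in the earlier TRPC4 screen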;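 on activation: 0% = buffer only wells and 100% = acetylcholine maximal-effect wells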). The settings on record: HEK293 TRPC6, membrane potential fluorescence, at 10 µM; stronger effect = higher value.
Experiment [11] shares this target. Briefly: TRPC6 potentiation by TRPC4 potentiator hits, confirmation, selectivity assay for TRPC4 potentiator project, HEK293 cells, membrane potential dye, duplicate (AID 434952;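 active means compound raising the membrane signal above positive-control mean plus 3 SD in both repeats, and a primary screen hit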). The conditions noted are these: HEK293 TRPC6, membrane potential dye fluorescence, at 10 µM, maximal acetylcholine added after compound; stronger effect = higher value.
Experiment [12] addresses Short transient receptor potential channel 4 (Mus musculus) (UniProt Q9QUQ5). Briefly: calcium flux activators in TRPC4/5HT1a cells, counter-screen for TRPC4 activator project, cell-based, second counter screen, HEK293 TRPC4/5HT1a, Fluo-4 (AID 434977;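 active means calcium signal rise above buffer-control mean plus 5 SD in both duplicates, and also a hit in the primary screen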). The conditions noted are these: Fluo-4 calcium flux, at 10 µM; stronger effect = higher value.
The nature of experiment [13]: calcium flux inhibitors in TRPC4/5HT1a cells, confirmation, counter-screen for TRPC4 inhibitor project, cell-based, second counter screen, HEK293 TRPC4/5HT1a, Fluo-4 (AID 434978;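 active means primary screen active whose calcium signal fell more than 3 SD beyond the full-serotonin control mean in both duplicate plates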;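 on outcome: serotonin given first at submaximal then at maximal dose after compound preincubation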). The settings on record: Fluo-4 calcium flux, at 10 µM, serotonin added to trigger calcium flux; stronger effect = higher value.
In experiment [14] the test system is TRPC4 (mouse), co-expressed with 5HT1a in HEK293. Briefly: calcium flux potentiators in TRPC4/5HT1a cells, confirmation, counter-screen for TRPC4 potentiator project, cell-based, second counter screen, HEK293 TRPC4/5HT1a, Fluo-4 (AID 434979;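 active means signal rise over 3 SD above mean of control wells given weak agonist, in both repeats and first screen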). The settings on record: Fluo-4 calcium flux, at 10 µM, serotonin added at its EC20 dose; stronger effect = higher value.
Experiment [15] is described as follows: calcium flux activation in mu-opioid HEK293 cells, confirmation, counter-screen for TRPC4 activator project, cell-based, HEK293 mu-opioid receptor line (AID 449723;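 active means hit in primary screen, with calcium signal over 5 SD above buffer well mean in both duplicates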;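 further: counter screen cells carry the mu-opioid receptor alone and lack TRPC4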). The settings on record: Fluo-4 calcium fluorescence, at 10 µM; stronger effect = higher value.
Experiment [16] is described as follows: calcium flux enhancement in mu-opioid HEK293 cells, confirmation, counter-screen for TRPC4 allosteric potentiator project, cell-based, HEK293 mu-opioid receptor line (AID 449724;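 active means calcium signal rise more than 3 SD above the low-dose agonist control mean, in both duplicate plates and the primary screen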;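 further: HEK293 cells carrying mu-opioid receptor only with no TRPC4 channel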). The settings on record: Fluo-4 calcium flux, at 10 µM, compound added before EC20 DAMGO stimulus; stronger effect = higher value.

Sequence of Short transient receptor potential channel 4 (Mus musculus) (Q9QUQ5 whole entry, looked up): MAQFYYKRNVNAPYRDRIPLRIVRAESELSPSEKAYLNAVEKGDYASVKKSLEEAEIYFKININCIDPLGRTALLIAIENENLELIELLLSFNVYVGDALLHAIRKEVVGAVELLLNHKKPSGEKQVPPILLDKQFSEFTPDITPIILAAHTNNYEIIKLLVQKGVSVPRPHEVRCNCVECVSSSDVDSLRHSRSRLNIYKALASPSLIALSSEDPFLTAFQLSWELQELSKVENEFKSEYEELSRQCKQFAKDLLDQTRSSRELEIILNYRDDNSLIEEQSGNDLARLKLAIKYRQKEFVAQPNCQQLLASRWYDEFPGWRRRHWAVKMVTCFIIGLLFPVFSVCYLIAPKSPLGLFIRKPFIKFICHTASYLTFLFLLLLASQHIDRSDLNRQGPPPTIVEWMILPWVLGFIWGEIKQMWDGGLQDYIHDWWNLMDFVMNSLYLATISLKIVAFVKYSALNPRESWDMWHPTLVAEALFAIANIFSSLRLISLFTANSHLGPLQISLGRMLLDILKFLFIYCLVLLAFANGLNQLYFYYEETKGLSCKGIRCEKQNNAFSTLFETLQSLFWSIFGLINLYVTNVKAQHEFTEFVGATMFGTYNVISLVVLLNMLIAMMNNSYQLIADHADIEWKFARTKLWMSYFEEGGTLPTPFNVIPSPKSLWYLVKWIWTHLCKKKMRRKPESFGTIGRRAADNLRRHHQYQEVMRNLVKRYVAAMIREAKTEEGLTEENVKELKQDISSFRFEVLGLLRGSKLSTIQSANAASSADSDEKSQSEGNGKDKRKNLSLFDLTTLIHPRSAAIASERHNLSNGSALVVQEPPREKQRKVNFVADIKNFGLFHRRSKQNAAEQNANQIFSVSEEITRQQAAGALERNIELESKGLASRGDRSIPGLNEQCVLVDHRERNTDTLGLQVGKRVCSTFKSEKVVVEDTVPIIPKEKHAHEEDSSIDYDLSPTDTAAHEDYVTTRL
Sequence of Short transient receptor potential channel 6 (Mus musculus) (Q61143 whole entry, looked up): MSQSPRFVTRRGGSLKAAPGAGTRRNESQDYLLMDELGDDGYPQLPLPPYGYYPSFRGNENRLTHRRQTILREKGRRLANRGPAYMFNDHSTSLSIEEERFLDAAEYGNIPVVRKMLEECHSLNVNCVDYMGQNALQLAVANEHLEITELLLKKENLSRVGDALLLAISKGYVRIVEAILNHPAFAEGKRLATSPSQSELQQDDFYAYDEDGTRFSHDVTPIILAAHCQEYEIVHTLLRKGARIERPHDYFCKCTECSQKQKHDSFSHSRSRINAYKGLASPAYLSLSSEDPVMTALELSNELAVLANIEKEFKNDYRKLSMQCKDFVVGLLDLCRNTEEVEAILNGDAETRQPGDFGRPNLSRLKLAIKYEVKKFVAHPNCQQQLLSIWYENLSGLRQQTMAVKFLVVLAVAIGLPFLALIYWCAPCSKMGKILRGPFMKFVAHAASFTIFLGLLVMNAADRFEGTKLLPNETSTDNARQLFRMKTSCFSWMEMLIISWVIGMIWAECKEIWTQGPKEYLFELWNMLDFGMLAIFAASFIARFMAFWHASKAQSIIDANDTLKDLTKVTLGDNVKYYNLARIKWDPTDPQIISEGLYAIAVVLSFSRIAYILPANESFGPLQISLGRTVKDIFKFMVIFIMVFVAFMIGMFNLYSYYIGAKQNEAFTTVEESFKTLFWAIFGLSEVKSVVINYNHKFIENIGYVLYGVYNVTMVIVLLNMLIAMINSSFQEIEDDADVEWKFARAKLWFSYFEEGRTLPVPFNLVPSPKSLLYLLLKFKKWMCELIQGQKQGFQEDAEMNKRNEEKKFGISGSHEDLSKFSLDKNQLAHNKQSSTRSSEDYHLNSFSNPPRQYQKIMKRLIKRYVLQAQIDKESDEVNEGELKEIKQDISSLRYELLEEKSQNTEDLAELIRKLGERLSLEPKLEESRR

Turning to `O=C(CN1CCCCC1)N=Nc1c(O)[nH]c2ccccc12`, the outcome in experiment [1], in experiment [2], in experiment [3], in [4], in experiment [6] and in experiment [7] was inactive. Besides, the outcome in experiment [8], in [9], in [10], in experiment [11], in experiment [12] and in experiment [14] was inactive. The result in experiment [15] and in experiment [16] was inactive. Also, the inhibition in [5] was 80% (active); in [13] it was 33.5% (active).
For `O=C(Cc1cccc2ccccc12)Nc1ccc(Br)cc1C(=O)O`, the outcome in [1], in experiment [2], in [3], in experiment [4], in [6] and in [7] was inactive. Also, the result in experiment [8], in experiment [9], in experiment [10], in [11], in [12] and in experiment [14] was inactive. The outcome in experiment [15] and in [16] was inactive. Also, the inhibition in [5] is 89% (active); in experiment [13] it was 28.9% (active).
As for `CCOC(=O)C1(CC2CC2)CCN(Cc2cc(Cl)c(O)c(OC)c2)CC1`, the outcome in experiment [1], in [2], in experiment [3], in experiment [4], in experiment [6] and in [7] was inactive. Further, the outcome in experiment [8], in [9], in [10], in experiment [11], in experiment [12] and in experiment [13] was inactive. Further, the outcome in experiment [14], in experiment [15] and in [16] was inactive. Besides, the inhibition in experiment [5] was 71% (active).
For the compound `CCCc1cc(=O)[nH]c(SCC(=O)Nc2sc3c(c2C#N)CCCC3)n1`, the outcome in [1], in [2], in [3], in [4], in experiment [6] and in experiment [7] was inactive. Moreover, the result in experiment [8], in [9], in experiment [10], in experiment [11], in experiment [12] and in experiment [13] was inactive. The outcome in experiment [14], in experiment [15] and in [16] was inactive. Also, the inhibition in [5] is 85% (active).
Consider `Cc1c(CN2CCC(n3nccc3NC(=O)CCc3ccccc3)CC2)cnn1C`, for which the outcome in experiment [1], in experiment [2], in [3], in experiment [4], in experiment [7] and in experiment [8] was inactive. The compound was called inactive in [9], in experiment [10], in [11], in experiment [12], in experiment [13] and in experiment [14]. The result in experiment [15] and in [16] was inactive. Besides, the inhibition in experiment [5] was 94% (active); in [6], 68% (active).
With `CC(NCCC(Cc1ccccc1)c1ccco1)c1ccccc1` (stereo unspecified), the outcome in [1], in [2], in experiment [3], in experiment [4], in experiment [6] and in [7] was inactive. Also, the result in experiment [8], in experiment [10], in [11], in experiment [12], in experiment [14] and in experiment [15] was inactive. The outcome in experiment [16] was inactive. For the same compound, the inhibition in experiment [5] is 97% (active); in experiment [9] it was 39% (active); in experiment [13] it was 28.4% (active).
With `CC1CCCN(c2c3c(nc4ccccc24)CCCC3)C1` (stereo unspecified), the outcome in experiment [1], in [2], in experiment [3], in experiment [4], in experiment [5] and in [6] was inactive. Moreover, the result in experiment [7], in experiment [8], in experiment [9], in experiment [10], in experiment [11] and in [12] was inactive. Further, the outcome in experiment [14], in experiment [15] and in experiment [16] was inactive. Besides, the inhibition in experiment [13] is 27.9% (active).
`O=C(c1cccc(C(F)(F)F)c1)C1CCCN(Cc2cccn2-c2ccccn2)C1` (stereo unspecified): the result in experiment [1], in experiment [2], in [3], in experiment [4], in experiment [6] and in experiment [7] was inactive. The outcome in experiment [8], in experiment [10], in experiment [11], in experiment [12], in experiment [14] and in [15] was inactive. In addition, in [16], the outcome was inactive. Further, the figures for the inhibition in experiment [5], in experiment [9] and in [13] were 72% (active), 43% (active) and 29.2% (active), respectively.
With `O=C(NCCCN1CCOCC1)c1ccc(NC(=O)C2COc3ccccc3O2)cc1` (stereo unspecified), the result in experiment [1], in experiment [2], in experiment [3], in experiment [4], in [5] and in experiment [6] was inactive. For the same compound, the result in experiment [7], in experiment [8], in [9], in experiment [11], in experiment [12] and in [13] was inactive. For the same compound, the result in experiment [14], in experiment [15] and in experiment [16] was inactive. Moreover, in experiment [10], the activation is 49.5% (active).
Regarding `COc1ccc(C2CC2/C(=N/O)c2ccccc2)cc1` (stereo unspecified), the result in experiment [1], in [2], in experiment [3], in experiment [4], in [6] and in [7] was inactive. Moreover, the outcome in [8], in experiment [9], in experiment [10], in [11], in experiment [12] and in experiment [14] was inactive. The result in experiment [15] and in experiment [16] was inactive. Further, the inhibition in experiment [5] was 94% (active); in experiment [13], 7.57% (active).
For the compound `O=C(COC(=O)c1c(Cl)cccc1Cl)Nc1ccccc1Br`, the result in [1], in experiment [2], in experiment [3], in experiment [4], in [6] and in experiment [7] was inactive. The result in experiment [8], in experiment [9], in experiment [10], in experiment [11], in experiment [12] and in experiment [14] was inactive. The result in [15] and in experiment [16] was inactive. Besides, the inhibition in experiment [5] was 71% (active); in experiment [13], 29.5% (active).
Consider `CCOc1ccc(Cl)cc1/C=N/O`, for which the outcome in experiment [1], in experiment [2], in [3], in [4], in experiment [6] and in experiment [7] was inactive. The result in experiment [8], in [10], in experiment [11], in [12], in experiment [14] and in experiment [15] was inactive. Besides, the outcome in experiment [16] was inactive. Further, the results for the inhibition in experiment [5], in experiment [9] and in [13] were 86% (active), 2% (active) and 39.8% (active), respectively.
Consider `NC(=O)N/N=C1\c2ccccc2-c2c(C(N)=O)cccc21`, for which the outcome in experiment [1], in experiment [2], in [3], in experiment [4], in [7] and in experiment [8] was inactive. In addition, the result in experiment [9], in experiment [10], in experiment [11], in experiment [12], in experiment [14] and in experiment [15] was inactive. For the same compound, in [16], the result was inactive. Besides, the inhibition was 80% (active) in experiment [5], 65% (active) in experiment [6] and 38.9% (active) in [13].
As for `COCCCNc1cc(C)nc2ccccc12`, the outcome in experiment [1], in experiment [2], in experiment [3], in [4], in [6] and in experiment [7] was inactive. For the same compound, the outcome in experiment [8], in [10], in experiment [11], in [12], in experiment [13] and in [14] was inactive. Moreover, the outcome in experiment [15] and in experiment [16] was inactive. For the same compound, the inhibition was 94% (active) in experiment [5] and 50.5% (active) in experiment [9].
Turning to `CN(C)C(CNC(=O)c1ccccc1OCc1ccc(Cl)cc1)c1ccco1` (stereo unspecified), the result in experiment [1], in experiment [2], in experiment [3], in [4], in experiment [7] and in [8] was inactive. Besides, the result in experiment [9], in experiment [10], in [11], in experiment [12], in experiment [14] and in experiment [15] was inactive. Further, the outcome in experiment [16] was inactive. Also, the inhibition is 84% (active) in experiment [5], 62% (active) in experiment [6] and 23% (active) in [13].
Turning to `C/C(N)=C(/C#N)C(=O)COC(=O)CC12CC3CC(CC(C3)C1)C2`, the outcome in experiment [1], in experiment [2], in [3], in experiment [4], in [6] and in experiment [7] was inactive. For the same compound, the result in [8], in [9], in experiment [10], in experiment [11], in [12] and in [14] was inactive. Besides, the result in experiment [15] and in experiment [16] was inactive. Also, the inhibition in [5] is 83% (active); in experiment [13], 32.2% (active).
